Results on 20 molecules are retold here after PubChem BioAssay.

Assay [1] in a line: antimalarial activity against Dd2 strain (AID 2302;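 active means growth inhibition above 50% at the single 2 µM test dose, taken to imply half-maximal potency below 2 µM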;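 further: 0% = DMSO untreated growth and 100% = chloroquine plus artemisinin killed control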). Particulars: P. falciparum Dd2 in RBCs, LDH growth readout, 72 h; at 2 µM; stronger effect = higher value.
The nature of assay [2]: human hepatoma cell viability loss – ATP luminescence, cytotoxicity control for P. falciparum antimalarial project, primary screen (AID 2303;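 active means inhibition above 50%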;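 further: 0% = DMSO wells and 100% = digitonin-killed cells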). As to conditions: HepG2 viability, 24-48 h, at 10 µM, stronger effect = higher value.
For assay [3], the target named is L-lactate dehydrogenase (Plasmodium falciparum (isolate CDC / Honduras)) (UniProt Q27743). Put plainly: PfLDH activity inhibition – cell lysate, 3D7 strain, counter-screen for P. falciparum growth inhibition project (AID 2304).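 Further: 0% = vehicle and 100% = reference inhibitor.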 As to conditions: P. falciparum 3D7 crude extract, LDH APAD/NBT absorbance; at 2 µM; stronger effect = higher value.
The nature of assay [4]: inhibition of 3D7 malaria parasite growth – strain 3D7 (AID 2306).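 Further: 0% = DMSO wells and 100% = chloroquine plus artemisinin control wells.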 Particulars: P. falciparum 3D7 erythrocytic growth, LDH absorbance, 72 h; at 2 µM; stronger effect = higher value.
Assay [5] has as its target Calcium-dependent protein kinase 1 (Plasmodium falciparum (isolate 3D7)) (UniProt P62344). Put plainly: PfCDPK1 kinase inhibitors, biochemical, TCAMS library (AID 1159585; cut-off not given, nearly all actives have IC50 up to about 0.98 µM;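 further: inhibitors leave more ATP so luminescence rises with inhibition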). Particulars: recombinant PfCDPK1, Kinase-Glo ATP depletion luminescence.
Assay [6] addresses Plasmodium falciparum protein kinase 6 (PK6, PF3D7_1337100) (UniProt Q8IDW1). Put plainly: PfPK6 kinase inhibitors, biochemical, TCAMS library (AID 1159586). As to conditions: recombinant PfPK6, Kinase-Glo ATP depletion luminescence.
Assay [7] deals with Protein kinase 7 (PK7), Plasmodium falciparum 3D7 (PF3D7_0213400) (UniProt Q7YTF7). Put plainly: inhibition of Plasmodium PK7 catalytic activity – biochemical, TCAMS antimalarial set, Kinase-Glo luminescence (AID 1159587). Particulars: recombinant PfPK7, Kinase-Glo ATP depletion luminescence.
Assay [8] concerns the target Calcium-dependent protein kinase 4 (Plasmodium falciparum (isolate 3D7)) (UniProt Q8IBS5). Put plainly: PfCDPK4 kinase inhibitors, biochemical, TCAMS library (AID 1159588; cut-off not given, nearly all actives have IC50 up to about 0.91 µM). Particulars: recombinant PfCDPK4, Kinase-Glo ATP depletion luminescence.

Unmarked numbers belong to inactive results. For some of these results: Entries with a potency or affinity are not part of this list. Activity calls are given as the source filed them. Unless noted, how the calls were made is not given here.

L-lactate dehydrogenase (Plasmodium falciparum (isolate CDC / Honduras)), sequence (Q27743 whole entry, looked up): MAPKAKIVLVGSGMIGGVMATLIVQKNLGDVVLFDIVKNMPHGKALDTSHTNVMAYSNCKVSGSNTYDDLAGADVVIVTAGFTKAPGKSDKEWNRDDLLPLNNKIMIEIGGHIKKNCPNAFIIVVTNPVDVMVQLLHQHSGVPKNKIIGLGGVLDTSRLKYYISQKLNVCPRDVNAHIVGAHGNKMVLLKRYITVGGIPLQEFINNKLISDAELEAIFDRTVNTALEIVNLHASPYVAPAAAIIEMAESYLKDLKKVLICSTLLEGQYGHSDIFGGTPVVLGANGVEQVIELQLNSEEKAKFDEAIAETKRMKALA
Calcium-dependent protein kinase 1 (Plasmodium falciparum (isolate 3D7)), sequence (P62344 whole entry, looked up): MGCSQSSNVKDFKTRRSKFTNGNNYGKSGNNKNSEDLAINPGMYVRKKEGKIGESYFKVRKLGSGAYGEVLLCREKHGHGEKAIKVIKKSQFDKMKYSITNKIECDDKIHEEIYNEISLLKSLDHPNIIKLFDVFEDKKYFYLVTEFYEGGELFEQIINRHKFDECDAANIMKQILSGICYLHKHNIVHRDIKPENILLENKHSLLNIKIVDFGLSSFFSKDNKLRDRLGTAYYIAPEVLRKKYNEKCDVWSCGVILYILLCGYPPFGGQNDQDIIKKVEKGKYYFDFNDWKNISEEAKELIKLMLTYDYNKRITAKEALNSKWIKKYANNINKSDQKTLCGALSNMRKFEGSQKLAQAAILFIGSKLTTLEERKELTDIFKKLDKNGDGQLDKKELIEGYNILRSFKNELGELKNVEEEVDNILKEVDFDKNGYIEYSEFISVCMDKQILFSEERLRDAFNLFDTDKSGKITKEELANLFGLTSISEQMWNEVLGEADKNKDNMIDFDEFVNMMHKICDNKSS
Protein kinase 7 (PK7), Plasmodium falciparum 3D7 (PF3D7_0213400), sequence (Q7YTF7 1-343): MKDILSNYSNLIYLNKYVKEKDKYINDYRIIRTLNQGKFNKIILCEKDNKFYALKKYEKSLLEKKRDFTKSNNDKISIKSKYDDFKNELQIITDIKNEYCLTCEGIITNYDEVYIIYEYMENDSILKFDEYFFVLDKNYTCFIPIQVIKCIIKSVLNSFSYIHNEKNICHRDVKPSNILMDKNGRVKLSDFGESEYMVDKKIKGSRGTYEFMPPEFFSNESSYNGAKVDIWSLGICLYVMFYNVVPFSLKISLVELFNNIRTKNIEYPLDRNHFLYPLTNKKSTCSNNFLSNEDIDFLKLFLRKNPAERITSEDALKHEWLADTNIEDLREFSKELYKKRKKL
Plasmodium falciparum protein kinase 6 (PK6, PF3D7_1337100), sequence (Q8IDW1 1-305): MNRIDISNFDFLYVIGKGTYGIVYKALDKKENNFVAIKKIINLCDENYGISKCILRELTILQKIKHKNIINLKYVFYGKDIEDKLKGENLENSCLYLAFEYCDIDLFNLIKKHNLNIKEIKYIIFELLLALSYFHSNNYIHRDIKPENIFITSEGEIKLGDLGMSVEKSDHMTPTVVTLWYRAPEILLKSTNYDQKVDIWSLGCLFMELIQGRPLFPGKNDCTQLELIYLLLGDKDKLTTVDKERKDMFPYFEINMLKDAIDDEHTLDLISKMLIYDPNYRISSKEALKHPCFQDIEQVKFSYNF
Calcium-dependent protein kinase 4 (Plasmodium falciparum (isolate 3D7)), sequence (Q8IBS5 whole entry, looked up): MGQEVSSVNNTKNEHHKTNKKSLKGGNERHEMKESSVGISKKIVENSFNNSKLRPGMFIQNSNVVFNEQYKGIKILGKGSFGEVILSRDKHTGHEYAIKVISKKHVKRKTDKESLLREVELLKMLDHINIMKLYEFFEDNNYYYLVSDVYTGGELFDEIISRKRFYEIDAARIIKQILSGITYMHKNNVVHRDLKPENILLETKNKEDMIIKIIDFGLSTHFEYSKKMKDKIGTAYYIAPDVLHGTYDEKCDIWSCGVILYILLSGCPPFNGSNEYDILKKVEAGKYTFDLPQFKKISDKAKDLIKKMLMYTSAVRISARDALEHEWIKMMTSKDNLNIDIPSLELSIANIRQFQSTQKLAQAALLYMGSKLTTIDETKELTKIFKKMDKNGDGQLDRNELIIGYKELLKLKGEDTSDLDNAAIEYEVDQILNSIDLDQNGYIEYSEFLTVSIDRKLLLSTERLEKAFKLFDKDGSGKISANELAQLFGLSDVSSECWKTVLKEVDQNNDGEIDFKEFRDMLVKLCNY

Regarding `COc1ccc(C(=O)Nc2ccc3oc(-c4ccc(C(F)(F)F)cc4)cc3c2)cc1CCCN(C)C`, the growth inhibition is 27% in assay [1] and 98% (active) in assay [4]. Besides, the results for the inhibition in assay [2] and in assay [3] were 98% (active) and -1%, respectively. In addition, the result in assay [5], in assay [6], in assay [7] and in assay [8] was inactive.
Turning to `Cc1c2ccncc2c(C)c2c1[nH]c1cc(Cc3ccccc3)c(O)cc12`, the growth inhibition in assay [1] is 99% (active); in assay [4] it was 100% (active). Moreover, the inhibition in assay [2] is 99% (active); in assay [3], -4%. Also, the result in assay [5], in assay [6], in assay [7] and in assay [8] was inactive.
Turning to `CCOc1ccc2nc(C)cc(NN=Cc3ccncc3)c2c1`, the growth inhibition in assay [1] is 78% (active); in assay [4], 99% (active). Further, the inhibition is 8% in assay [2] and 0% in assay [3]. Also, the outcome in assay [5], in assay [6], in assay [7] and in assay [8] was inactive.
`CCCCNc1ccc(C(=O)NC2CCN(C[C@H](O)c3ccnc4ccc(OC)cc34)CC2)cc1`: the growth inhibition in assay [1] was 64% (active); in assay [4], 90% (active). The inhibition in assay [2] is 12%; in assay [3] it was -8%. Also, the result in assay [5], in assay [6], in assay [7] and in assay [8] was inactive.
Turning to `COc1ccc2ncc(F)c(CCN3CCC(NCc4ccc5c(c4)CCO5)CC3)c2n1`, the growth inhibition in assay [1] was 30%; in assay [4], 100% (active). Moreover, the inhibition in assay [2] was 20%; in assay [3], 3%. The outcome in assay [5], in assay [6], in assay [7] and in assay [8] was inactive.
Turning to `COc1ccc2c(OC)c(CNCCCCCCNCc3ccc4cc(OC)ccc4c3OC)ccc2c1`, the growth inhibition in assay [1] was 49%; in assay [4], 98% (active). Moreover, the inhibition in assay [2] is 100% (active); in assay [3] it was 4%. In addition, the outcome in assay [5], in assay [6], in assay [7] and in assay [8] was inactive.
In the case of `CCOC(=O)c1cn(CC)c2cc(N3CCCCC3)c(F)cc2c1=O`, the growth inhibition was 96% (active) in assay [1] and 97% (active) in assay [4]. Further, the figures for the inhibition in assay [2] and in assay [3] were 0% and 2%, respectively. Further, the result in assay [5], in assay [6], in assay [7] and in assay [8] was inactive.
Take `OC(CNCc1cccc(Oc2ccc(Cl)cc2)c1)c1cccc(C(F)(F)F)c1` (stereo not given): the growth inhibition was 78% (active) in assay [1] and 94% (active) in assay [4]. The inhibition was -1% in assay [2] and 3% in assay [3]. In addition, the result in assay [5], in assay [6], in assay [7] and in assay [8] was inactive.
On to `C=CCn1c(SCC(=O)Nc2cc(C)ccc2OC)nc2sc(C)cc2c1=O`, for which the growth inhibition in assay [1] is 86% (active); in assay [4] it was 100% (active). The inhibition in assay [2] is 6%; in assay [3] it was -5%. For the same molecule, the result in assay [5], in assay [6], in assay [7] and in assay [8] was inactive.
`O=C(/C=C/c1ccc(Cl)c(Cl)c1)NCCCCCCN1CCCN(C(=O)Nc2cccc(C(F)(F)F)c2)CC1`: the growth inhibition in assay [1] is 0%; in assay [4] it was 95% (active). Further, the results for the inhibition in assay [2] and in assay [3] were 25% and -3%, respectively. The result in assay [5], in assay [6], in assay [7] and in assay [8] was inactive.
For the molecule `O=C(NCCN1CCCC1)N1CCCN(c2ncnc3cc(-c4ccc(F)cc4)sc23)CC1`, the results for the growth inhibition in assay [1] and in assay [4] were 19% and 81% (active), respectively. Besides, the inhibition in assay [2] and in assay [3] was 5% throughout. For the same molecule, the outcome in assay [5], in assay [6], in assay [7] and in assay [8] was inactive.
With `COC(=O)c1c(C#N)c(OC)cc(O)c1CSC[C@H](Nc1nc(-c2ccc([N+](=O)[O-])cc2)cs1)C(=O)NCCN1CCCCC1`, the growth inhibition in assay [1] was 88% (active); in assay [4] it was 85% (active). Moreover, the figures for the inhibition in assay [2] and in assay [3] were 5% and -2%, respectively. Besides, the result in assay [5], in assay [6], in assay [7] and in assay [8] was inactive.
For the molecule `Cc1oc(-c2ccc(Cl)cc2)cc1C(=O)NCCC1CCN(CCCCCNC(=O)/C=C/c2ccc(Cl)c(Cl)c2)CC1`, the growth inhibition in assay [1] was 88% (active); in assay [4], 100% (active). Moreover, the inhibition in assay [2] is 100% (active); in assay [3], -4%. In addition, the result in assay [5], in assay [6], in assay [7] and in assay [8] was inactive.
As to `CC1CCCCC1N(C)C1CCN(CCCNC(=O)C=Cc2ccccc2Cl)CC1` (stereo not given), the growth inhibition in assay [1] is 14%; in assay [4], 100% (active). Besides, the figures for the inhibition in assay [2] and in assay [3] were 30% and 3%, respectively. For the same molecule, the result in assay [5], in assay [6], in assay [7] and in assay [8] was inactive.
In the case of `CC(=O)Nc1cccc(C(=O)Nc2ccc(-c3cccc(-c4nc5ccc(F)cc5[nH]4)c3)cc2)c1`, the growth inhibition in assay [1] is 8%; in assay [4], 96% (active). The inhibition in assay [2] is 90% (active); in assay [3] it was 0%. The outcome in assay [5], in assay [6], in assay [7] and in assay [8] was inactive.
As to `Cc1cnc(NCC2CCCCC2)nc1NCC(=O)Nc1ccccc1`, the growth inhibition is 51% (active) in assay [1] and 90% (active) in assay [4]. The inhibition was 21% in assay [2] and 0% in assay [3]. Besides, the result in assay [5], in assay [6], in assay [7] and in assay [8] was inactive.
As to `COc1ccc(-n2cc(C(=O)c3cc(Br)ccc3O)cc(C#N)c2=O)cc1Cl`, the figures for the growth inhibition in assay [1] and in assay [4] were 23% and 99% (active), respectively. Further, the values for the inhibition in assay [2] and in assay [3] were 29% and -5%, respectively. Also, the result in assay [5], in assay [6], in assay [7] and in assay [8] was inactive.
`FC(F)(F)c1ccc(Nc2nnnc3ccccc23)cc1`: the growth inhibition in assay [1] was 82% (active); in assay [4], 90% (active). Also, the inhibition in assay [2] was 3%; in assay [3], -6%. The result in assay [5], in assay [6], in assay [7] and in assay [8] was inactive.
For the molecule `CCOc1cc(C)ccc1C1CCN(CCCCNC(=O)c2cccc(-c3ccc(C(F)(F)F)cc3)c2)CC1`, the results for the growth inhibition in assay [1] and in assay [4] were 55% (active) and 99% (active), respectively. Also, the inhibition in assay [2] is 39%; in assay [3], 2%. Moreover, the outcome in assay [5], in assay [6], in assay [7] and in assay [8] was inactive.
Consider `CC(Oc1ccc(Cl)cc1)C(=O)N(C)C1CCN(CCCCCNC(=O)/C=C/c2ccc(Cl)c(Cl)c2)CC1` (stereo not given), for which the growth inhibition in assay [1] was 10%; in assay [4] it was 85% (active). In addition, the inhibition in assay [2] is 61% (active); in assay [3] it was -2%. Also, the outcome in assay [5], in assay [6], in assay [7] and in assay [8] was inactive.
